Laboratory results taken from PubChem BioAssay.
Active and inactive are the calls of the source.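 How the source made its calls: active means normalized viability below 100% at a tested concentration; inactive means the rest.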

Assay: ovarian cancer cell viability with rucaparib, profiling panel, oncology-focused library, rucaparib conditional (AID 1508598)
Details: patient-derived ovarian cancer cells, CellTiter-Glo viability, 144 h; at 0.00488 µM; OCI-P5x cells; without rucaparib; stronger effect = lower value

Compound | viability
O=c1[nH]c(=O)n([C@@H]2C[C@H](O)[C@@H](CO)O2)cc1F | 98.1% (active)
COc1cccc2c1C(=O)c1c(O)c3c(c(O)c1C2=O)C[C@@](O)(C(C)=O)C[C@H]3O[C@H]1C[C@H](N)[C@H](O)[C@H](C)O1 | 94.6% (active)
C[C@]12CC[C@H]3c4ccc(O)cc4CC[C@H]3[C@@H]1CC[C@H]2O | 112% (inactive)
CC1=C(/C=C/C(C)=C\C=C\C(C)=C/C(=O)O)C(C)(C)CCC1 | 101% (inactive)
CC(C)CC(CC(=O)NO)C(=O)N[C@@H](Cc1ccc2ccccc2c1)C(=O)N[C@@H](C)C(=O)NCCN (stereo partly specified) | 94.4% (active)
COc1cccc2c1C(=O)c1c(O)c3c(c(O)c1C2=O)C[C@@](O)(C(=O)CO)C[C@H]3O[C@H]1C[C@H](N)[C@@H](O)[C@H](C)O1 | 97.5% (active)
COc1ccc(C2=N[C@H](c3ccc(Cl)cc3)[C@@H](c3ccc(Cl)cc3)N2C(=O)N2CCNC(=O)C2)c(OC(C)C)c1 | 90.1% (active)
CO[C@H]1C[C@H]2CC[C@@H](C)[C@@](O)(O2)C(=O)C(=O)N2CCCC[C@H]2C(=O)O[C@H]([C@H](C)C[C@@H]2CC[C@H](OC(=O)C(C)(CO)CO)[C@H](OC)C2)CC(=O)[C@H](C)/C=C(\C)[C@@H](O)[C@@H](OC)C(=O)[C@H](C)C[C@H](C)/C=C/C=C/C=C/1C | 56.9% (active)
O=C(O)c1cc(I)ccc1NC(=O)[C@H](Cc1ccccc1)NCc1ccccc1 | 97.1% (active)
Nc1ncn([C@@H]2O[C@H](CO)[C@@H](O)[C@@H]2O)c(=O)n1 | 116% (inactive)
CO[C@H]1C[C@@H]2CC[C@@H](C)[C@@](O)(O2)C(=O)C(=O)N2CCCC[C@H]2C(=O)O[C@H]([C@H](C)C[C@@H]2CC[C@@H](O)[C@H](OC)C2)CC(=O)[C@H](C)/C=C(\C)[C@@H](O)[C@H](OC)C(=O)[C@H](C)C[C@H](C)/C=C/C=C/C=C/1C | 62.3% (active)
CC(=O)OCC(=O)[C@]1(O)[C@H](C)C[C@H]2[C@@H]3CCC4=CC(=O)C=C[C@]4(C)[C@]3(F)[C@H](O)C[C@@]21C | 105% (inactive)
CC[C@]1(O)C[C@@H]2CN(CCc3c([nH]c4ccccc34)[C@@](C(=O)OC)(c3cc4c(cc3OC)N(C=O)[C@H]3[C@@](O)(C(=O)OC)[C@H](OC(C)=O)[C@]5(CC)C=CCN6CC[C@@]43[C@@H]65)C2)C1 | 17.7% (active)
C[C@@]12CC[C@H]3c4ccc(O)cc4C[C@@H](CCCCCCCCCS(=O)CCCC(F)(F)C(F)(F)F)[C@H]3[C@@H]1CC[C@@H]2O (stereo partly specified) | 117% (inactive)
CC(=O)O[C@@]1(C(C)=O)CC[C@H]2[C@@H]3C[C@H](C)C4=CC(=O)CC[C@]4(C)[C@@H]3CC[C@@]21C | 107% (inactive)
CC(=O)O[C@]12CO[C@@H]1C[C@H](O)[C@]1(C)C(=O)[C@H](O)C3=C(C)[C@H](OC(=O)[C@H](O)[C@@H](NC(=O)OC(C)(C)C)c4ccccc4)C[C@](O)([C@H](OC(=O)c4ccccc4)C21)C3(C)C (stereo partly specified) | 19.5% (active)
CCC1=CC2CN(C1)Cc1c([nH]c3ccccc13)[C@@](C(=O)OC)(c1cc3c(cc1OC)N(C)[C@H]1[C@@](O)(C(=O)OC)[C@H](OC(C)=O)[C@]4(CC)C=CCN5CC[C@@]31[C@H]54)C2 (stereo partly specified) | 20.3% (active)
CC(=O)O[C@H]1C(=O)[C@@]2(C)C([C@H](OC(=O)c3ccccc3)[C@]3(O)C[C@H](OC(=O)[C@H](O)[C@@H](NC(=O)c4ccccc4)c4ccccc4)C(C)=C1C3(C)C)[C@]1(OC(C)=O)CO[C@@H]1C[C@H]2O (stereo partly specified) | 39.8% (active)

Same assay, conditions: patient-derived ovarian cancer cells, CellTiter-Glo viability, 144 h; at 0.0195 µM; OCI-C5x cells; with rucaparib 10 µM; stronger effect = lower value; 100% = cells with rucaparib alone

Compound | viability
O=c1[nH]c(=O)n([C@@H]2C[C@H](O)[C@@H](CO)O2)cc1F | 98.9% (active)
COc1cccc2c1C(=O)c1c(O)c3c(c(O)c1C2=O)C[C@@](O)(C(C)=O)C[C@H]3O[C@H]1C[C@H](N)[C@H](O)[C@H](C)O1 | 198% (inactive)
C[C@]12CC[C@H]3c4ccc(O)cc4CC[C@H]3[C@@H]1CC[C@H]2O | 99.5% (active)
CC1=C(/C=C/C(C)=C\C=C\C(C)=C/C(=O)O)C(C)(C)CCC1 | 103% (inactive)
CC(C)CC(CC(=O)NO)C(=O)N[C@@H](Cc1ccc2ccccc2c1)C(=O)N[C@@H](C)C(=O)NCCN (stereo partly specified) | 123% (inactive)
COc1cccc2c1C(=O)c1c(O)c3c(c(O)c1C2=O)C[C@@](O)(C(=O)CO)C[C@H]3O[C@H]1C[C@H](N)[C@@H](O)[C@H](C)O1 | 78.4% (active)
COc1ccc(C2=N[C@H](c3ccc(Cl)cc3)[C@@H](c3ccc(Cl)cc3)N2C(=O)N2CCNC(=O)C2)c(OC(C)C)c1 | 127% (inactive)
CO[C@H]1C[C@H]2CC[C@@H](C)[C@@](O)(O2)C(=O)C(=O)N2CCCC[C@H]2C(=O)O[C@H]([C@H](C)C[C@@H]2CC[C@H](OC(=O)C(C)(CO)CO)[C@H](OC)C2)CC(=O)[C@H](C)/C=C(\C)[C@@H](O)[C@@H](OC)C(=O)[C@H](C)C[C@H](C)/C=C/C=C/C=C/1C | 93.2% (active)
O=C(O)c1cc(I)ccc1NC(=O)[C@H](Cc1ccccc1)NCc1ccccc1 | 119% (inactive)
Nc1ncn([C@@H]2O[C@H](CO)[C@@H](O)[C@@H]2O)c(=O)n1 | 114% (inactive)
CO[C@H]1C[C@@H]2CC[C@@H](C)[C@@](O)(O2)C(=O)C(=O)N2CCCC[C@H]2C(=O)O[C@H]([C@H](C)C[C@@H]2CC[C@@H](O)[C@H](OC)C2)CC(=O)[C@H](C)/C=C(\C)[C@@H](O)[C@H](OC)C(=O)[C@H](C)C[C@H](C)/C=C/C=C/C=C/1C | 101% (inactive)
CC(=O)OCC(=O)[C@]1(O)[C@H](C)C[C@H]2[C@@H]3CCC4=CC(=O)C=C[C@]4(C)[C@]3(F)[C@H](O)C[C@@]21C | 124% (inactive)
CC[C@]1(O)C[C@@H]2CN(CCc3c([nH]c4ccccc34)[C@@](C(=O)OC)(c3cc4c(cc3OC)N(C=O)[C@H]3[C@@](O)(C(=O)OC)[C@H](OC(C)=O)[C@]5(CC)C=CCN6CC[C@@]43[C@@H]65)C2)C1 | 44.5% (active)
C[C@@]12CC[C@H]3c4ccc(O)cc4C[C@@H](CCCCCCCCCS(=O)CCCC(F)(F)C(F)(F)F)[C@H]3[C@@H]1CC[C@@H]2O (stereo partly specified) | 118% (inactive)
CC(=O)O[C@@]1(C(C)=O)CC[C@H]2[C@@H]3C[C@H](C)C4=CC(=O)CC[C@]4(C)[C@@H]3CC[C@@]21C | 114% (inactive)
CC(=O)O[C@]12CO[C@@H]1C[C@H](O)[C@]1(C)C(=O)[C@H](O)C3=C(C)[C@H](OC(=O)[C@H](O)[C@@H](NC(=O)OC(C)(C)C)c4ccccc4)C[C@](O)([C@H](OC(=O)c4ccccc4)C21)C3(C)C (stereo partly specified) | 41.9% (active)
CCC1=CC2CN(C1)Cc1c([nH]c3ccccc13)[C@@](C(=O)OC)(c1cc3c(cc1OC)N(C)[C@H]1[C@@](O)(C(=O)OC)[C@H](OC(C)=O)[C@]4(CC)C=CCN5CC[C@@]31[C@H]54)C2 (stereo partly specified) | 39.2% (active)
CC(=O)O[C@H]1C(=O)[C@@]2(C)C([C@H](OC(=O)c3ccccc3)[C@]3(O)C[C@H](OC(=O)[C@H](O)[C@@H](NC(=O)c4ccccc4)c4ccccc4)C(C)=C1C3(C)C)[C@]1(OC(C)=O)CO[C@@H]1C[C@H]2O (stereo partly specified) | 37% (active)
